Measured values as given in PubChem BioAssay (NCATS).
Records with an inconclusive call do not appear. A call without a number means that no potency is given here. Calls of active or inactive are those of the source. Calls follow the shape of the dose curve; as a rule, active = well fitted inhibition curve with a large enough effect; inconclusive = small, poorly fitted or top-dose-only effect; inactive = flat fitted curve, though single readings scatter.

What was measured:
Test in all cases: qHTS profiling for inhibitors of Plasmodium falciparum proliferation (AID 504749); also: nearly all actives have a fitted effect of over 60% in size
Settings in all cases: P. falciparum in erythrocytes, SYBR Green DNA, 72 h; series mostly up to 28.7 µM
AA1029 = tested on: AA1029
How it was run: (§1)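 Infected RBCs, 0.3% parasitemia/2.5% Hct final; cpd 72 h, 37 C, 5% CO2; lysis buffer with saponin/triton/SYBR Green I, o/n RT dark; FI 485/535; norm. to artemisinin (0.29 uM) and DMSO.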

ATS95 = tested on: ATS95
How it was run: as §1

C2A = tested on: C2A
How it was run: as §1

CP211 = tested on: CP211
How it was run: as §1

CP215 = tested on: CP215
How it was run: as §1

CP217 = tested on: CP217
How it was run: as §1

CP256 = tested on: CP256
How it was run: as §1

CP260 = tested on: CP260
How it was run: as §1

CP269 = tested on: CP269
How it was run: as §1

CP325 = tested on: CP325
How it was run: as §1

CP329 = tested on: CP329
How it was run: as §1

DIV14 = tested on: DIV14
How it was run: as §1

DIV17 = tested on: DIV17
How it was run: as §1

ICS = tested on: ICS
How it was run: as §1

N140 = tested on: N140
How it was run: as §1

P93_24 = tested on: P93_24
How it was run: as §1

PAD = tested on: PAD
How it was run: as §1

PC15 = tested on: PC15
How it was run: as §1

SC27B = tested on: SC27B
How it was run: as §1

TAB165 = tested on: TAB165
How it was run: as §1
Potency is read from the fitted curve at half-maximal effect.

C[C@@H](Cc1ccc(O)cc1)NC[C@@H](O)c1cc(O)cc(O)c1
Potency (AA1029): inactive
Potency (ATS95): inactive
Potency (C2A): inactive
Potency (CP211): inactive
Potency (CP215): inactive
Potency (CP217): inactive
Potency (CP256): inactive
Potency (CP260): inactive
Potency (CP269): inactive
Potency (CP325): inactive
Potency (CP329): inactive
Potency (DIV14): inactive
Potency (DIV17): inactive
Potency (ICS): inactive
Potency (N140): inactive
Potency (P93_24): inactive
Potency (PAD): inactive
Potency (PC15): inactive
Potency (SC27B): inactive
Potency (TAB165): inactive

C[C@@H]1O[C@@H](O[C@H]2C[C@@H](O)[C@@]3(CO)[C@H]4[C@H](O)C[C@]5(C)[C@@H](C6=CC(=O)OC6)CC[C@]5(O)[C@H]4CC[C@@]3(O)C2)[C@@H](O)[C@H](O)[C@H]1O
Potency (AA1029): inactive
Potency (ATS95): inactive
Potency (C2A): inactive
Potency (CP211): inactive
Potency (CP215): inactive
Potency (CP217): inactive
Potency (CP256): inactive
Potency (CP260): inactive
Potency (CP269): inactive
Potency (CP325): inactive
Potency (CP329): inactive
Potency (DIV14): inactive
Potency (DIV17): inactive
Potency (ICS): inactive
Potency (N140): inactive
Potency (P93_24): inactive
Potency (PAD): inactive
Potency (SC27B): inactive
Potency (TAB165): inactive

O=C1C[C@@H]2OCC=C3CN4CC[C@]56c7ccccc7N1[C@@H]5[C@@H]2[C@H]3C[C@H]46 (tested in a mixture with another compound)
Potency (PC15): inactive

C=C[C@@H]1CN2CC[C@H]1C[C@H]2[C@H](O)c1ccnc2ccccc12
Potency (AA1029): 891 nM (active)
Potency (ATS95): 447 nM (active)
Potency (C2A): 1410 nM (active)
Potency (CP211): 953 nM (active)
Potency (CP215): 757 nM (active)
Potency (CP217): 1260 nM (active)
Potency (CP256): 1120 nM (active)
Potency (CP260): 794 nM (active)
Potency (CP269): 1070 nM (active)
Potency (CP325): 675 nM (active)
Potency (CP329): 1510 nM (active)
Potency (DIV14): 426 nM (active)
Potency (DIV17): 379 nM (active)
Potency (ICS): 224 nM (active)
Potency (N140): 794 nM (active)
Potency (P93_24): 447 nM (active)
Potency (PAD): 501 nM (active)
Potency (PC15): 224 nM (active)
Potency (SC27B): 1000 nM (active)
Potency (TAB165): 355 nM (active)
